Where “and” joins values, the source holds several entries; their conditions need not be identical. Equal values may be shown once. Records with an inconclusive call do not appear. Where a structure was tested more than once in an assay, its records may differ in their call. Unmarked numbers belong to inactive results. Calls of active or inactive are those of the source. Calls come from the whole dose curve; as a rule, active = well fitted cell-killing curve with a large enough effect in the repeat runs; inconclusive = weak or mixed curves, or effect the other way; inactive = flat fitted curve, though single readings scatter.
% is set by controls: 0 for no effect and ±100 for the full control effect; potency is the fitted concentration of half-maximal effect.

This assay in a line: qHTS RealTime-Glo MT Cell Viability Assay in HEK293 cells - 40 hour (AID 1224874). Note: nearly all actives have a fitted effect of over 50% in size. The following applies: RealTime-Glo luminescence; max response: hits give low values. An excerpt:
U.S. Tox21 Program National Center for Advancing Translational Sciences [NCATS] NIH Chemical Genomics Center [NCGC] U.S. Environmental Protection Agency [EPA] National Institutes of Environmental Health Sciences [NIEHS] National Toxicology Program [NTP] U.S. Food and Drug Administration [FDA] Tox21 Assay Overview: Measure of cell viability is critical in the cell-base assay. Analysis of cell viability is necessary for the characterization of cell responses to cytotoxic drugs and environmental stress. A RealTime-Glo MT Cell Viability Assay to monitor cell viability in real time of continues cell culture during 40 hours of compound treatment was used to screen Tox21 10K library compounds in Hek293 cells. The RealTime-Glo MT Cell Viability Assay is a nonlytic, homogeneous, bioluminescent method to measure cell viability in real time using a simple, plate-based method. The assay involves adding NanoLuc luciferase and a cell-permeant prosubstrate to cells in culture. Viable cells reduce the proprietary prosubstrate to generate a substrate for NanoLuc luciferase. This substrate diffuses from cells into the surrounding culture medium, where it is rapidly used by the NanoLuc Enzyme to produce a luminescent signal. The signal correlates with the number of viable cells, making the assay well suited for cytotoxicity studies.
Tox21 Assay Protocol Summary: The mixture of Hek293 cell suspension and reagents were dispensed at 600cells/6 ul/well in 1536-well tissue culture treated black solid bottom plates using a Multidrop dispenser. After the assay plates were incubated at a 37 C/5% CO2 incubator for 5 hours, 23 nL of compounds dissolved in DMSO, positive and negative controls was transferred to the assay plate by a pintool work station. The plates were incubated at 37 C for 40 hours. The luminescence intensity were measured at 0h, 8h, 16h, 24h, 32h and 40h time points using ViewLux plate reader during compound treatment.
`C=C1CC[C@H](O)CC1=C/C=C1\CCC[C@]2(C)[C@@H]([C@H](C)/C=C/[C@H](C)C(C)C)CC[C@@H]12`: the Potency is 48.5 µM (active) and 49 µM (active).

Take `CCCCCCCCC`: the max response was 9.17% and -1.35%.

Take `CC[Si](OC(C)=O)(OC(C)=O)OC(C)=O`: the max response is 13.5% and 2.5%.

On to `OCC1CCCO1` (stereo not given), for which the max response was 1.79% and -10.7%.

As to `COCC(C)O` (stereo not given), the max response is -1.03% and -1.56%.

Regarding `C[C@@H](O)[C@H]1C(=O)N2C(C(=O)O)=C(S[C@@H]3CN[C@H](C(=O)N(C)C)C3)[C@H](C)[C@H]12`, the max response is 2.43% and 4.85%.

On to `CCCCCCC(C)(C)S`, for which the max response is 2.32% and -0.908%.

As to `CNC[C@H](O)[C@@H](O)[C@H](O)[C@H](O)CO`, the max response was 8.02% and 0.166%.

`CN(C)c1ccc(C(=N)c2ccc(N(C)C)cc2)cc1`: the Potency was 2.42 µM (active) and 2.97 µM (active).

Regarding `C/C=C(C)/C=C/C=C(C)C`, the max response was -28.6% and 16.8%.

As to `O=C(c1cc(O)c(O)c(O)c1)c1ccc(O)c(O)c1O`, the max response was -21.1% and -21.4% and -9.65%.

As to `O=S(=O)(Oc1ccc(Cl)cc1Cl)c1ccccc1`, the Potency is 14 µM (active) and the max response is -21.1%.

For the compound `CC1(C)O[C@@H]2C[C@H]3[C@@H]4C[C@H](F)C5=CC(=O)CC[C@]5(C)[C@H]4[C@@H](O)C[C@]3(C)[C@]2(C(=O)CO)O1`, the max response is -22.4% and 2.26%.

Consider `COC(=O)c1ccc(C(=O)OC)cc1`, for which the max response was 0.23% and the Potency is 35.1 µM (active).

For the compound `CCCCC/C=C\C/C=C\CCCCCCCC(=O)OC`, the max response is 3.92% and -0.83%.

`CCCCOCCOCCOC(=O)CCCCC(=O)OCCOCCOCCCC`: the max response was 3.67% and 5.42%.

For the compound `CC(C)(C)C(=O)C1C(=O)c2ccccc2C1=O`, the max response was -29.9% and -11.1%.

`O=Nc1ccc(O)cc1`: the max response is 2.25%.

`CC1=CC[C@H]2C[C@@H]1C2(C)C`: the max response is 0.867% and -1.12%.

On to `CCCCC(CC)COC(C)=O` (stereo not given), for which the max response was 1.23% and 1.38%.

As to `CCc1ccccc1O`, the max response was -2.02%.

Consider `CS(=O)(=O)c1ccc([C@@H](O)[C@@H](CO)NC(=O)C(Cl)Cl)cc1`, for which the max response was 13.1% and 7.93%.

In the case of `OCC#CCO`, the max response was 0.572% and 1.12%.

As for `CCOC(=O)/C=C\C(=O)OCC`, the max response was 0.421% and 21.2%.

For `Cc1ccc(C)c(C)c1`, the max response was 7.97% and 2.35%.

As for `CCc1ccc(O)cc1`, the max response was 3.14% and 3.17%.

`CCCCC(CC)COC(=O)/C=C\C(=O)OCC(CC)CCCC` (stereo not given): the max response is 1.02% and -3.16%.

On to `O=S(=O)(O)CCS`, for which the max response is 0.917% and -2.58%.

Take `O=[N+]([O-])c1cccc(Cl)c1`: the max response was 7.7%.

For the compound `ClC1=C(Cl)C(Cl)(Cl)C(Cl)=C1Cl`, the Potency is 34.9 µM (active).

On to `CCCCCCCCCCC=CC1CC(=O)OC1=O` (stereo not given), for which the max response is 0.806% and -0.583%.

On to `CC(C)Cc1ccccc1`, for which the max response is 14.2% and -0.413%.

`CCOC(=O)[C@H](CCc1ccccc1)N[C@@H](C)C(=O)N1Cc2ccccc2C[C@H]1C(=O)O`: the max response is -0.607% and -1.19%.

Regarding `Cc1cc(O)cc(C)c1Cl`, the max response is -8.32% and -0.996%.

For `CCCCCCCCCCCCN`, the max response is 3.89% and -9.66%; the Potency was 43.6 µM (active).

With `CCCCCCCCCC(=O)O`, the max response was 7.81% and 12.5%.

In the case of `COCC(=O)O`, the max response is 0.194% and 4.44%.
